Measured values reported in ChEMBL document CHEMBL4513141, “CO-ADD screening of NIH (USA) - Clinical Collection” (2021).
Potency and affinity values are given separately.

These compounds were tested on Candida albicans. Details: 20 µM.

| Compound | Inhibition [%] |
| --- | --- |
| Sc1ncnc2nc[nH]c12 [MERCAPTOPURINE ANHYDROUS] | 11.2 |
| CN(C)[C@@H]1C(=O)C(C(=O)NCN2CCCC2)=C(O)[C@@]2(O)C(O)=C3C(=O)c4c(O)cccc4[C@@](C)(O)C3CC12 (some centres not stated) | 0.75 |
| CC(=O)O.CC(C)C[C@H](NC(=O)[C@@H](COC(C)(C)C)NC(=O)[C@H](Cc1ccc(O)cc1)NC(=O)[C@H](CO)NC(=O)[C@H](Cc1c[nH]c2ccccc12)NC(=O)[C@H](Cc1c[nH]cn1)NC(=O)[C@H]1CCC(=O)N1)C(=O)N[C@H](CCCNC(=N)N)C(=O)N1CCC[C@@H]1C(=O)NNC(N)=O | 2.52 |
| OCc1cc(C(O)CNCCCCCCOCCCCc2ccccc2)ccc1O (configuration not stated) [SALMETEROL] | 5.42 |
| CCCc1cc(=O)[nH]c(=S)[nH]1 [PROPYLTHIOURACIL] | 3.22 |
| COc1ccc(Cl)cc1C(=O)NCCc1ccc(S(=O)(=O)NC(=O)NC2CCCCC2)cc1 [GLYBURIDE] | -0.39 |
| Cc1cccc(C)c1NC(=O)C(C)N (configuration not stated) [TOCAINIDE] | 1.33 |
| O=C(CCCN1CC=C(n2c(=O)[nH]c3ccccc32)CC1)c1ccc(F)cc1 [DROPERIDOL] | 4.22 |
| CCCCNc1cc(C(=O)O)cc(S(N)(=O)=O)c1Oc1ccccc1 [BUMETANIDE] | 3.22 |
| CC[N+](C)(CC)CCOC(=O)C(O)(c1ccccc1)C1CCCCC1.[Br-] (configuration not stated) [OXYPHENONIUM BROMIDE] | 2.42 |
| N[C@@H]1CONC1=O [CYCLOSERINE] | 1.72 |
| Nc1ccc2cn[nH]c2c1 | 4.22 |
| COC(=O)C1=C(C)NC(C)=C(C(=O)OCCN(C)Cc2ccccc2)C1c1cccc([N+](=O)[O-])c1.Cl (configuration not stated) [NICARDIPINE HYDROCHLORIDE] | 0.94 |
| CS(=O)(=O)O.Oc1ccc(C2CNCCc3c2cc(O)c(O)c3Cl)cc1 (configuration not stated) [FENOLDOPAM MESYLATE] | 1.85 |
| CC(C)(C)NC(=O)[C@H]1CC[C@H]2[C@@H]3CC[C@H]4NC(=O)C=C[C@]4(C)[C@H]3CC[C@]12C [FINASTERIDE] | 0.68 |
| Cc1[nH]c(=O)c(C#N)cc1-c1ccncc1 [MILRINONE] | 3.54 |
| CN1CCC(=C2c3ccccc3CCc3sccc32)CC1.O=C(O)/C=C\C(=O)O | 3.52 |
| Cl.O.O=C(c1ccc(F)cc1)C1CCN(CCn2c(=S)[nH]c3ccccc3c2=O)CC1 | 3.36 |
| CC(Oc1c(Cl)cccc1Cl)C1=NCCN1.Cl (configuration not stated) [LOFEXIDINE HYDROCHLORIDE] | 2.12 |

| Compound | Inhibition [%] |
| --- | --- |
| Cl.O.OC[C@H]1O[C@@H](n2cnc3c(N[C@H]4CCC[C@@H]4O)ncnc32)[C@@H](O)C1O (some centres not stated) | 3.02 |
| CCc1cccc2c3c([nH]c12)C(CC)(CC(=O)O)OCC3 (configuration not stated) [ETODOLAC] | 1.19 |
| CN(C)CCN(Cc1ccccc1)c1ccccn1.Cl [TRIPELENNAMINE HYDROCHLORIDE] | 5.56 |
| CC1=C(/C=C/C(C)=C/C=C/C(C)=C/C(=O)O)C(C)(C)CCC1 [TRETINOIN] | 2.93 |
| Cl.O=C(O)/C=C/c1ccc(Cn2ccnc2)cc1 | 3.2 |
| Cc1ccc(N(CC2=NCCN2)c2cccc(O)c2)cc1 [PHENTOLAMINE] | 2.06 |
| COc1ccc2c(c1)c(CC(=O)O)c(C)n2C(=O)c1ccc(Cl)cc1.O | 3.53 |
| NS(=O)(=O)c1cc2c(cc1C(F)(F)F)NC(Cc1ccccc1)NS2(=O)=O (configuration not stated) [BENDROFLUMETHIAZIDE] | 3.76 |
| CC(=O)O[C@H]1C[C@@H]2CC[C@@H]3[C@H](CC[C@@]4(C)[C@H]3C[C@H]([N+]3(C)CCCCC3)[C@@H]4OC(C)=O)[C@@]2(C)C[C@@H]1N1CCCCC1.[Br-] [VECURONIUM BROMIDE] | 5.46 |
| N#Cc1ccc(C(c2ccc(C#N)cc2)n2cncn2)cc1 [LETROZOLE] | 2.89 |
| CC(C(O)c1ccc(O)cc1)N1CCC(Cc2ccccc2)CC1.O.O=C(O)C(O)C(O)C(=O)O (configuration not stated) | 2.38 |
| O=C(O)c1cc(-c2ccc(F)cc2F)ccc1O [DIFLUNISAL] | 13.4 |
| Nc1nc2c(ncn2COCCO)c(=O)[nH]1 [ACYCLOVIR] | 4.6 |
| CCCc1nc(C(C)(C)O)c(C(=O)OCc2oc(=O)oc2C)n1Cc1ccc(-c2ccccc2-c2nnn[nH]2)cc1 [OLMESARTAN MEDOXOMIL] | 4.08 |
| Nc1ccn([C@@H]2CS[C@H](CO)O2)c(=O)n1 [LAMIVUDINE] | 2.4 |
| Cl.Nc1c2c(nc3ccccc13)CCCC2 [TACRINE HYDROCHLORIDE] | 1.65 |
| Cc1nc(=O)c2cc(CN(C)c3ccc(C(=O)N[C@@H](CCC(=O)O)C(=O)O)s3)ccc2[nH]1 [RALTITREXED] | 2.26 |
| Cc1nccn1CC1CCc2c(c3ccccc3n2C)C1=O (configuration not stated) [ONDANSETRON] | 4.72 |
